Assay results taken from PubChem BioAssay (EPA / NIEHS).
Records with an inconclusive call do not appear. Activity calls are given as the source filed them. How the source made its calls: active means hit-call score of the fitted dose curve at least 0.9, where 1 is the maximum; inconclusive means response in the unintended direction; inactive means score below 0.9.

What was measured:
[1] = biological target: Estrogen receptor beta (Homo sapiens) (UniProt Q92731); assay: OT_ER_ERbERb_1440: Odyssey Thera (OT) 24-hour HEK293T Protein-Complementation Assay for Estrogen Receptor-beta/-beta Homodimer (AID 2283380);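 further: fluorescence gain from ER beta LBD homodimer complementation read by laser scanning cytometry; scored as signal increase over DMSO baseline for both agonists and antagonists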
Outline: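 HEK293T cells stably expressing human ER-beta LBD (aa 310-547) PCA homodimer pair, dosed 24 h; formaldehyde-fixed, Draq5-stained. Readout: increase in nuclear (agonist) or nuclear plus cytoplasmic (antagonist) fluorescence intensity versus DMSO, gain-of-signal fitting.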

[2] = biological target: Bile acid receptor (Homo sapiens) (UniProt Q96RI1); assay: OT_FXR_FXRSRC1_0480: Odyssey Thera (OT) 8-hour HEK293T Protein-Complementation Assay for Farnesoid X receptor/SRC-1 Co-activator (AID 2283383)
Outline: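 PCA, HEK293T, 8 h compound exposure; FXR–SRC-1 binding reconstitutes split reporter; fluorescence intensity; positive-direction fit vs DMSO.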

[3] = biological target: Estrogen receptor (Homo sapiens) (UniProt P03372); assay: OT_ERa_GFPERaERE_0120: Odyssey Thera (OT) 2-hour HeLa Transcription Induction Assay for Estrogen Receptor (AID 2283382)
Outline: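 Cells (human cervical HeLa) receive compound, incubate 2 hours, then are imaged for fluorescent reporter induction. Images are quantified by high content analysis, and activity is fitted as gain of signal against DMSO.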

[4] = biological target: Agonist Androgen Response Element (ARE), AR (gene 367) (UniProt P10275); assay: OT_AR_ARELUC_AG_1440: Odyssey Thera (OT) 24-hour CHO-K1 Luciferase Assay for Agonist Androgen Response Element (ARE) (AID 2283379)
Outline: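 Luminescence increase above DMSO, read after a 24 h compound treatment of CHO-K1 cells expressing an androgen response element luciferase reporter, gives the single primary endpoint; concentration-response fitting used the positive direction.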

Sequence of Estrogen receptor beta (Homo sapiens) (Q92731 whole entry, looked up, the tested form may be a part): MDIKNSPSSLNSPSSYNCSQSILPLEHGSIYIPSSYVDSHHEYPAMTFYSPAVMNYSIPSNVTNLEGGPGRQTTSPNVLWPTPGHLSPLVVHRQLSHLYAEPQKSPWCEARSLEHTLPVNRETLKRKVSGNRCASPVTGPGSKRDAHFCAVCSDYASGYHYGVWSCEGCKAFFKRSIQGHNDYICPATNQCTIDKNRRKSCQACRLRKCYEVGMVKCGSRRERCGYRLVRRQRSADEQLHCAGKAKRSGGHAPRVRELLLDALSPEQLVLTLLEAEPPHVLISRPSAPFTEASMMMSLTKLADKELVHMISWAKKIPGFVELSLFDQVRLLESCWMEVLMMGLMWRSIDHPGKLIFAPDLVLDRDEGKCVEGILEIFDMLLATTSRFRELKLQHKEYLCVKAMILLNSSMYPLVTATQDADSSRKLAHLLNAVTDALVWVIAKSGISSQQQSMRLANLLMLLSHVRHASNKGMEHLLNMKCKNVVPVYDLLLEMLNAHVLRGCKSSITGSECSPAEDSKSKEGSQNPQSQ
Sequence of Estrogen receptor (Homo sapiens) (P03372 whole entry, looked up): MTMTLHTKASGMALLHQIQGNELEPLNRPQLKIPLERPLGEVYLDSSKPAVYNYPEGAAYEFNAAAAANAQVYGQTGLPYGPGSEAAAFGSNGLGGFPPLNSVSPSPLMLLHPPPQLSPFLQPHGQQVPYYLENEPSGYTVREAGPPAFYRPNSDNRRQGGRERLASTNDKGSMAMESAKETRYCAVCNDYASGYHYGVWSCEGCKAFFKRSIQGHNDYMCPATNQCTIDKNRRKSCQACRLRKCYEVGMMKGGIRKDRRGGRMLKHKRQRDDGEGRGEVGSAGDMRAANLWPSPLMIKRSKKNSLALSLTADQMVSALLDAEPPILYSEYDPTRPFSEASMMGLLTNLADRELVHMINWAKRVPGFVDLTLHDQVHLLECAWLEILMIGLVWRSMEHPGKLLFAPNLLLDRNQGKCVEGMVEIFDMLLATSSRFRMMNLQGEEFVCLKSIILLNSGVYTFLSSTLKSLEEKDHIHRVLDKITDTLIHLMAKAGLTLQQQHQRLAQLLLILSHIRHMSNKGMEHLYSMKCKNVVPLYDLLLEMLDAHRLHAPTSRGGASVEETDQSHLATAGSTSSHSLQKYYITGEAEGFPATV
Sequence of Bile acid receptor (Homo sapiens) (Q96RI1 whole entry, looked up): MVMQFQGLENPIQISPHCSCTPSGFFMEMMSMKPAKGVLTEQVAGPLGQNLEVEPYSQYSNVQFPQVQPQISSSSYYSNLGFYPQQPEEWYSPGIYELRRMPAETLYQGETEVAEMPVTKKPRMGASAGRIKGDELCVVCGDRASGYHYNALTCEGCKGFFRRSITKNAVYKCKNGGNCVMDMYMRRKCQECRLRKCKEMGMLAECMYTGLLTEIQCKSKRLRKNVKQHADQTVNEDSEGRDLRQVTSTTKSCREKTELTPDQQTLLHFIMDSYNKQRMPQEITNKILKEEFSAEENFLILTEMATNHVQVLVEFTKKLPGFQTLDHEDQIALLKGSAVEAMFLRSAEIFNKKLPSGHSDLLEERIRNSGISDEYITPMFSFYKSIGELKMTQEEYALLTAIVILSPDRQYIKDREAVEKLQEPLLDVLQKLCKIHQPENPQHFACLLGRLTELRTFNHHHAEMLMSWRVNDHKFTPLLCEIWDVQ
Sequence of Agonist Androgen Response Element (ARE), AR (gene 367) (P10275 whole entry, looked up): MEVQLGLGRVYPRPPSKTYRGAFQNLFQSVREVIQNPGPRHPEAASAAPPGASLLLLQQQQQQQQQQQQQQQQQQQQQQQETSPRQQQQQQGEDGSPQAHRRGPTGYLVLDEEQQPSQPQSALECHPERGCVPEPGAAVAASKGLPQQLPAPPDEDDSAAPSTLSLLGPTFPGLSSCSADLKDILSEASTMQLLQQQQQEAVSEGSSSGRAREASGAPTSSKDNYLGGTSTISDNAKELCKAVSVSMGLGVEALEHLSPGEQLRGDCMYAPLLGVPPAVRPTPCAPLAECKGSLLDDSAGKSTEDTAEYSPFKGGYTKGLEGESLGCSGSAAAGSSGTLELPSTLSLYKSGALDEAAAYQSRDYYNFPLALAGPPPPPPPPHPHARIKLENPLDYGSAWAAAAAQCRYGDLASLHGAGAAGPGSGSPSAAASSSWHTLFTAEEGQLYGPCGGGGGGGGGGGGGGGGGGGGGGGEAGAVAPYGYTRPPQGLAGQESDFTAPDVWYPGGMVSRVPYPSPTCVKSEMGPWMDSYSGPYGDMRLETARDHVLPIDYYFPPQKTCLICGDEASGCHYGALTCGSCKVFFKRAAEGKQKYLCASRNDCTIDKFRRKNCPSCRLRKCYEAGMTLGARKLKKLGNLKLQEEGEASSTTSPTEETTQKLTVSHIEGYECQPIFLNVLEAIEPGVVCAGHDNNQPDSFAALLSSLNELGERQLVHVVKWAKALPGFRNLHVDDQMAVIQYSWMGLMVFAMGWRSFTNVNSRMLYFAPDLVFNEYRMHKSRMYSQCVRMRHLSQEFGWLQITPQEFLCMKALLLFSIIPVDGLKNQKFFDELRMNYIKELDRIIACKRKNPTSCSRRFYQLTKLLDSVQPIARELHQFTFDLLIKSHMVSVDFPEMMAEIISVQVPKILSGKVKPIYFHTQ

## CN(C)C(=O)Nc1cccc(C(F)(F)F)c1
[1]
  outcome: inactive

## COP(=O)(NC(C)=O)SC (configuration not stated)
[1]
  outcome: inactive

## Cc1ccn2nc(S(=O)(=O)Nc3c(F)cccc3F)nc2n1
[1]
  outcome: inactive
[2]
  outcome: inactive

## O=C(O)c1cc(Oc2ccc(C(F)(F)F)cc2Cl)ccc1[N+](=O)[O-]
[1]
  outcome: inactive

## COP(=O)(OC)OC(Br)C(Cl)(Cl)Br (configuration not stated)
[1]
  outcome: inactive
[3]
  outcome: inactive
[2]
  outcome: inactive

## CC(=NC#N)N(C)Cc1ccc(Cl)nc1
[1]
  outcome: inactive

## COP(=O)(OC)C(O)C(Cl)(Cl)Cl (configuration not stated)
[2]
  outcome: inactive

## N#CSCSC#N
[1]
  outcome: inactive
[2]
  AC50: 11.4 µM (active)

## CCNc1nc(Cl)nc(NC(C)(C)C#N)n1
[1]
  outcome: inactive

## CCC(=NOC/C=C/Cl)C1=C(O)CC(C2CCOCC2)CC1=O (configuration not stated)
[1]
  outcome: inactive

## CNc1cnn(-c2cccc(C(F)(F)F)c2)c(=O)c1Cl
[1]
  outcome: inactive
[2]
  outcome: inactive

## CCOC(=O)CC(SP(=O)(OC)OC)C(=O)OCC (configuration not stated)
[1]
  outcome: inactive
[2]
  outcome: inactive

## CCOP(=S)(OCC)OC(Cl)C(Cl)(Cl)Cl (configuration not stated)
[1]
  outcome: inactive

## CCCCN(CC)c1c([N+](=O)[O-])cc(C(F)(F)F)cc1[N+](=O)[O-]
[1]
  outcome: inactive

## CCOP(=O)(OCC)Oc1cc(C)nc(C(C)C)n1
[1]
  outcome: inactive
[2]
  outcome: inactive

## CNC(=O)Oc1cccc2c1OC(C)(C)O2
[3]
  outcome: inactive

## CCOP(=S)(OCC)Oc1ccc2c(C)c(Cl)c(=O)oc2c1
[1]
  outcome: inactive

## O=c1ccc(=O)[nH][nH]1
[4]
  outcome: inactive
[2]
  outcome: inactive

## Nc1nc(N)nc(NC2CC2)n1
[1]
  outcome: inactive

## COc1cccc(C(=O)NN(C(=O)c2cc(C)cc(C)c2)C(C)(C)C)c1C
[1]
  outcome: inactive
[2]
  AC50: 14.7 µM (active)

## CCc1cccc(CC)c1N(COC)C(=O)CCl
[1]
  outcome: inactive
[3]
  outcome: inactive
[2]
  outcome: inactive

## CNC(=O)ON=C(C)SC
[1]
  outcome: inactive

## CSC1=N[C@@](C)(c2ccccc2)C(=O)N1Nc1ccccc1
[1]
  outcome: inactive
[2]
  AC50: 44.8 µM (active)

## CCCSP(=O)(OCC)Oc1ccc(Br)cc1Cl (configuration not stated)
[1]
  outcome: inactive
[2]
  AC50: 25 µM (active)

## COP(=O)(OC)SCn1c(=O)oc2cc(Cl)cnc21
[4]
  outcome: inactive
[3]
  outcome: inactive

## CCc1cccc(C)c1N(C(=O)CCl)C(C)COC (configuration not stated)
[1]
  outcome: inactive

## CCC(CC)Nc1c([N+](=O)[O-])cc(C)c(C)c1[N+](=O)[O-]
[1]
  AC50: 13.5 µM (active)
[2]
  AC50: 43.3 µM (active)

## CN(C)NC(=O)CCC(=O)O
[1]
  AC50: 16.8 µM (active)

## CCOP(=S)(OCC)SCCSCC
[1]
  outcome: inactive

## CC1=NNC(=O)N(/N=C/c2cccnc2)C1
[1]
  outcome: inactive

## CCCCSP(=O)(SCCCC)SCCCC
[1]
  outcome: inactive
[2]
  AC50: 36.9 µM (active)
